According to PubChem BioAssay:

Experiment: small molecules captured by biotinylated probe aFGF10 – biochemical, small-molecule microarray, fluorescence 635/667, stem cell growth factor project, primary screen (AID 1071);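 further: score merges 667 nm spot intensity and signal to noise from triplicate slides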
Conditions: higher = more signal

| SMILES | composite z-score |
| --- | --- |
| COCC(=C=CC[C@@H](O)c1ccccc1OCCO)C[C@@H](O)c1ccccn1 | 0.159 |
| COc1ccc([Si](C)(C)[C@H]2[C@H](CCO)O[C@@]3(C(=O)N(Cc4cccc(N5CCOC5=O)c4)c4ccccc43)[C@@H]2C)cc1 | 0.674 |
| COC(=O)C(CC#Cc1ccc2c(c1)[C@]1(C(=O)N2)[C@H](C(=O)N2CCc3cc(OC)c(OC)cc3C2)[C@H]2C(=O)O[C@H](c3ccccc3)[C@H](c3ccccc3)N2[C@@H]1c1ccc(O)cc1)C(=O)OC | 0.734 |
| COc1ccc([Si](C)(C)[C@H]2[C@H](CCn3cc(CCO)nn3)O[C@@]3(C(=O)N(Cc4cccc(N5C(=O)c6cccc7cccc5c67)c4)c4ccccc43)[C@@H]2C)cc1 | 0.906 |
| C[C@H]1ON(c2ccccc2)[C@@H](c2ccccc2)[C@@H]1C(=O)N1C(=O)OC[C@@H]1c1ccccc1 | 0.602 |
| COc1ccc(C#Cc2ccc3c(c2)[C@]2(C(=O)N3)[C@H](C(=O)O)[C@H]3C(=O)O[C@H](c4ccccc4)[C@H](c4ccccc4)N3[C@@H]2c2ccc(OCCO)cc2)cc1 | 0.903 |
| C=CCC(OC(C)=O)[C@@H]1[C@@H](N(Cc2ccc(-c3ccccc3)cc2)C(=O)Cc2ccc(OC)cc2)c2cc(OCCCO)ccc2N1C(=O)c1ccc(-c2ccccc2)cc1 (some centres not stated) | -0.0965 |
| Cc1ccc(S[C@]2(C(=O)NCC(C)C)CC(=O)N(C3CCCCC3)[C@@H]2c2ccc(CO)cc2I)cc1 | 0.384 |
| COC(=O)C(CC#Cc1ccc2c(c1)[C@]1(C(=O)N2)[C@H](c2ccc(OCCO)cc2)N2[C@H](c3ccccc3)[C@H](c3ccccc3)OC(=O)[C@H]2[C@@H]1C(=O)O)C(=O)OC | 0.727 |
| [N-]=[N+]=NCc1ccccc1C[C@@]1(C(=O)NCCN2CCOCC2)N=C(c2ccc(OCCCO)cc2)O[C@@H]1c1ccccc1CN=[N+]=[N-] | 0.924 |
| C[C@]12C(=O)N(CCCO)[C@@H]3C(=O)N(c4ccc(Cl)cc4)CC=CC31O[C@@H]1/C=C\CCCOC(=O)C12 (some centres not stated) | -0.512 |
| CCCCC(O)C1C=CC2C(=O)N(Cc3ccccc3)C(=O)C2N1n1cnnc1 (configuration not stated) | 0.22 |
| Cc1ccccc1C(O)C1C=CC2C(=O)N(C)C(=O)C2N1Nc1ccc([N+](=O)[O-])cc1[N+](=O)[O-] (configuration not stated) | 0.922 |
| COCCOC(=O)N1C(=O)[C@@]2(c3cc(C#Cc4ccc(OC)cc4)ccc31)[C@H](C(=O)N1CCc3cc(OC)c(OC)cc3C1)[C@H]1C(=O)O[C@H](c3ccccc3)[C@H](c3ccccc3)N1[C@@H]2c1ccc(OCCO)cc1 | 0.452 |
| O=c1c2ccc(Br)cc2nc(-c2ccccc2)n1Cc1cccc(O)c1 | 0.556 |
| Cc1ccc(S[C@]2(C(=O)NCCN3CCOCC3)CC(=O)N(C3Cc4ccccc4C3)[C@@H]2c2ccc(CO)cc2)cc1 | -0.168 |
| C=CC[C@@]1(C(=O)NCCN2CCOCC2)N=C(c2ccc(OCCCO)cc2)O[C@@H]1c1ccccc1 | 0.66 |
| C[C@H]1NC(=O)C([C@@H](C)OCc2ccccc2)NC(=O)[C@@]23C(=O)N[C@@H](Cc4ccccc4)C2[C@H](C)[C@@]2(C)O[C@H]2C3/C=C/CC/C=C/CNC1=O (some centres not stated) | 0.263 |
| C/C=C/[C@@H](CCn1cc([C@H](O)c2ccccc2)nn1)[Si](C)(C)c1ccc(OC)cc1 | -0.135 |
| CCCC=C(CCC)[C@@H](NC(=O)Cc1ccccc1)c1ccc(C(=O)OC)cc1 | 0.536 |
| C=C(COC)/C(=C/C[C@@H](OC(=O)c1ccncc1)c1cccc(OCCO)c1)c1cc(C(=O)OC)ccc1OC | 1.06 |
| COc1cc(NN2C(C(O)c3ccc(I)cc3)C=CC3C(=O)N(C)C(=O)C32)cc(OC)c1OC (configuration not stated) | 0.0488 |
| COCCCNC(=O)[C@@]1(Cc2ccccc2CN=[N+]=[N-])N=C(c2ccc(OCCCO)cc2)O[C@H]1c1ccccc1N=[N+]=[N-] | 1.18 |
| O=C(CS)NCCCCCNC(=O)[C@@H]1C[C@@H]2C(=O)N3CCC[C@H]3C(=O)N2[C@@H]1c1ccc(O)cc1 | 0.354 |
| Cc1cc(C)c(C(O)C2C=CC3C(=O)N(c4ccccc4)C(=O)C3N2Nc2ccc([N+](=O)[O-])cc2)c(C)c1 (configuration not stated) | 0.453 |
| C=C[C@H](C)[C@H](OC(=O)Nc1ccc(SC)cc1)c1ccc(O)c2ccccc12 | -0.624 |
| COC(=O)C(CC#Cc1ccc2c(c1)[C@]1(C(=O)N2)[C@H](C(=O)N2CCc3cc(OC)c(OC)cc3C2)[C@H]2C(=O)O[C@H](c3ccccc3)[C@H](c3ccccc3)N2[C@@H]1c1ccc(OCCO)cc1)C(=O)OC | 0.945 |
